A selection: hits, their analogues and other compounds. The true share with any hit is near 3.8%.
ADAM17 inh: ADAM17 inhibitors, primary screen, biochemical, QFRET. actives 0.83% (n = 370,000). AID 720648, 2013. recombinant ADAM17, EDANS/DABCYL FRET peptide cleavage. Disintegrin and metalloproteinase domain-containing protein 17 (Homo sapiens), P78536. inhibition, % at 6.95 µM;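 active = inhibition above the mean of compounds lying between control limits plus 3 SD, set per campaign, cut at about 8.5% in these data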
KLK7 zymogen act: proKLK7 zymogen activators, primary screen, biochemical, fluorescence intensity; Kallikrein-7 (Homo sapiens), P49862; purified proKLK7, EDANS-DABCYL substrate fluorescence; 100% is mature enzyme control, 0% vehicle; activation, % at 7 µM; actives 0.9% (n = 370,000); AID 652039, 2013;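 active = activation above the mean of all tested compounds plus 3 SD, computed per campaign excluding outliers beyond control limits, cut at about 13% in these data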
Target sequence (P49862 whole entry, looked up): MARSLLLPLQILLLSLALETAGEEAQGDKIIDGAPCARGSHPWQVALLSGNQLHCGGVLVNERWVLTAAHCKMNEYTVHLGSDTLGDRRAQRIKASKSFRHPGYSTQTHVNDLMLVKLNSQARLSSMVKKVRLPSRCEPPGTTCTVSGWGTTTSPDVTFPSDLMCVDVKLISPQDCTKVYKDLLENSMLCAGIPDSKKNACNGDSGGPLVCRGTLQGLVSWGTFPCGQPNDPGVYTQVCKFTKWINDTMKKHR
ADAM10 inh: human ADAM10 inhibitors, primary screen, biochemical, QFRET, HTS; Disintegrin and metalloproteinase domain-containing protein 10 (Homo sapiens), O14672; recombinant ADAM10, EDANS/DABCYL FRET peptide cleavage, 3 h; inhibition, % at 7 µM; actives 0.62% (n = 370,000);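 active = inhibition above a per-campaign cutoff equal to the mean of compounds falling between control-based bounds plus 3 SD, cut at about 20% in these data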
FGF22 binding: binders of human FGF22 protein, primary screen, FGF22 synaptogenesis inhibitor project, biophysical, thermal shift, single point | Fibroblast growth factor 22 (Homo sapiens), Q9HCT0 | recombinant FGF22 thermal shift, SYPRO orange fluorescence; percent of sucrose octasulfate shift, DMSO zero | activity (Tm shift, normalised), % at 9.99 µM | actives 1.5% (n = 340,000);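 active = mean Tm shift, scaled 0 neutral to 100 positive control, at about 1.3% or above, every replicate too, limit read from the data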
Target sequence (Q9HCT0 whole entry, looked up): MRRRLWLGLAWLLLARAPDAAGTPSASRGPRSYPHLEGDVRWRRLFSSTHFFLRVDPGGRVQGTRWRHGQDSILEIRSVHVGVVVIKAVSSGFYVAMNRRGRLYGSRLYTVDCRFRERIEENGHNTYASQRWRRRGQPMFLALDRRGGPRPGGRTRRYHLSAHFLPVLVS
Ecoli rRNA inh: reduced GFP signal of wild-type E. coli, primary screen, bacterial rRNA inhibitor project, GFP/RFP fluorescence, OD600, single point; E. coli WT GFP vs humanized-ribosome RFP mutants, 24 h; stronger effect = lower value; DMSO median 0, no signal -100; actives 1.6% (n = 350,000); GFP signal change (wild-type ribosome), % (test concentration not listed);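 active = significant combined selectivity score with lowered wild-type GFP, culture density cut under 30%, mutant RFP and density less affected; inactive = any of these conditions unmet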
Numbers stand for hits; – = inactive; · = not tested or not shown.

SMILES	ADAM17 inh	KLK7 zymogen act	ADAM10 inh	FGF22 binding	Ecoli rRNA inh
COc1ccc(CCN(C(=S)Nc2ccccc2)C2CC(=O)N(c3ccccc3)C2=O)cc1 (centres undefined)	–	–	–	·	·
Fc1ccc(-n2c(=S)[nH]c3cccnc32)cc1	–	–	–	–	–
COc1ccccc1NC(=O)N1C[C@H]2[C@@H](c3ccccc31)[C@@H](CO)N2C(=O)C1CC1	·	·	·	–	–
O=C(CSc1nn(-c2ccccc2)c(=S)s1)Nn1cnnc1	–	–	–	·	·
COc1ccc(Cl)cc1NC(=O)CNc1ccccc1CN(C)C1CCCCC1	–	–	–	–	-34.5
CCc1nc(NC(=O)NS(=O)(=O)c2ccccc2C(=O)OC)nc(OC)n1	–	–	–	43	–
CC(=O)N1CC2(C1)[C@@H](c1ccc(-c3ccc(C#N)cc3)cc1)[C@@H](CO)N2C(C)=O	·	·	·	–	–
COc1cc(CCN(C(=O)c2cc3ccccc3[nH]2)C(C)c2nc3ccccc3[nH]2)cc(OC)c1 (centres undefined)	–	–	–	–	–
COCC(=O)N1CC(=O)N2[C@@H](CO)[C@H](c3ccc(C#CC4CCCC4)cc3)[C@@H]2C1	·	·	·	·	–
CN(C(=O)c1ccccc1C(=O)OCC(=O)NCc1ccccc1)C1CCCCC1	–	–	–	–	–
Cc1[nH]c2ccccc2c1C(=O)CCl	–	–	–	–	–
CCOC(=O)C1CCCN(C(=O)/C=C/c2ccc(Cl)cc2)C1 (centres undefined)	–	–	–	–	–
CCc1c(C)nc2ncnn2c1NCCc1ccc(OC)cc1	–	–	–	–	-27
O=c1[nH]c(=S)[nH]c2nc(-c3ccccc3)cnc12	–	–	–	–	–
O=C(N/N=C/c1cccs1)c1cc(-c2cccc3ccccc23)n[nH]1	–	–	–	44	–
O=C(c1ccc2c(c1)N(Cc1ccccc1)C(=O)c1ccccc1S2)N1CCCC1	–	–	–	–	–
COc1ccccc1N/N=C/c1ccc2c(c1)OCO2	–	–	–	44.3	–
COc1ccccc1C#Cc1cnc2c(c1)C(=O)N([C@H](C)CO)C[C@@H](C)[C@H](CN(C)C(=O)c1ccc3c(c1)OCO3)O2	·	·	·	–	–
Oc1ccc(-c2csc(-c3ccccc3)n2)cc1O	–	–	–	–	-34
O=C(Nc1cccc(O)c1)c1cc(-c2ccccc2Cl)on1	–	–	–	–	-25
CC(C)CSc1n[nH]c(=S)s1	–	–	–	43.1	–
COc1cc(/C=C2\SC(=S)N(CC(=O)NC(C)(C)C)C2=O)cc(OC)c1OC	–	–	–	43	–
COc1ccc([N+](=O)[O-])cc1/C=N/NC(=O)c1nonc1N	–	–	–	–	–
CC(C)NC(=O)N[C@H]1CC[C@@H](CCn2cc(-c3ccccc3)nn2)O[C@@H]1CO	·	·	·	–	–
NC(=O)COc1ncnc2scc(-c3ccc(F)cc3)c12	–	–	–	–	·
SMILES	ADAM17 inh	KLK7 zymogen act	ADAM10 inh	FGF22 binding	Ecoli rRNA inh
O=C(Cn1c(-c2ccccc2)noc1=O)Nc1ccc(S(=O)(=O)N2CCOCC2)cc1	–	–	–	·	·
O=C(NCc1ccc(F)cc1)[C@@H]1[C@@H](CO)[C@@H]2Cn3c(cccc3=O)[C@@H]2N1C(=O)C1CC1	·	·	·	–	–
CCN(CC(=O)Nc1c(F)cccc1F)C(=O)CCc1ccc(OC)cc1	–	–	–	43.6	–
COc1ccc(NC(=O)Nc2ccc3c(c2)C(=O)N([C@@H](C)CO)C[C@H](C)[C@H](CN(C)C)OCCCC[C@H](C)O3)cc1	·	·	·	–	–
O=C(CCNC(=O)c1ccc([N+](=O)[O-])cc1)Nc1ccc(N2CCOCC2)cc1N1CCOCC1	–	–	–	43	–
COc1ccccc1CNCC(=O)Nc1cc(S(=O)(=O)N2CCCCC2)ccc1C	–	–	–	–	–
O=C(N/N=C/c1ccc(O)c([N+](=O)[O-])c1)C1CC1(c1ccccc1)c1ccccc1 (centres undefined)	–	–	–	–	–
Cc1ccccc1NC(=S)NCCc1c[nH]c2ccccc12	–	–	–	–	-24
CCOCC(=O)Nc1ccccc1C(=O)N1CCOCC1	–	–	–	44	–
O=C(Nc1cc(S(=O)(=O)N2CCCC2)ccc1Cl)C1=COCCO1	–	–	–	·	·
COc1ccccc1C#Cc1ccc2c(c1)[C@H]1[C@H](CCN1S(=O)(=O)c1cccc(C)c1)[C@@H](CO)N2	·	·	·	–	–
CCOc1ccc2nc(NC(=O)CS(=O)(=O)c3ccc(C)cc3)sc2c1	–	–	–	·	-25.8
CN1C(=O)c2cc(NC(=O)c3ccc(Cl)cc3)ccc2OC[C@@H]2O[C@@H](CC(=O)NCc3cccc(F)c3)CC[C@@H]21	·	·	·	–	–
CCCOP(=O)(OCCC)c1nc(-c2ccccc2)oc1NCc1ccccc1	–	–	–	43	–
COc1ccc(/C=N/NC(=O)c2cc(C(C)(C)C)[nH]n2)cc1COc1ccc(F)cc1F	–	–	–	–	-24.4
O=C(O)c1ccc(C2SCC(=O)N2Cc2ccco2)cc1 (centres undefined)	–	–	–	1.5	–
CC(C)(C)C(=O)N1CCN(c2ccc([N+](=O)[O-])c(NCC3CCCO3)c2)CC1 (centres undefined)	–	–	–	·	-37.6
COc1cc2cc(CCCOC(=O)c3ccc(F)cc3)oc(=O)c2cc1OC	–	–	–	–	-25
CSc1cccc(NC(=S)N2CCC(c3ccccc3)C2)c1 (centres undefined)	–	–	–	–	-25.1
COc1ccc(C2(CNS(=O)(=O)c3ccc(C)cc3)CCOCC2)cc1	–	–	–	–	–
Cc1ccc(Oc2ccc(S(=O)(=O)Nc3ccc(C(=O)O)cc3)cc2)cc1	–	–	–	–	–
CCCNC(=O)N1[C@@H](CO)[C@@H](c2ccccc2)C12CN(C(=O)CC1CC1)C2	·	·	·	–	–
C[C@H]1CN([C@@H](C)CO)C(=O)c2cc(-c3ccc(C#N)cc3)cnc2O[C@H]1CN(C)C(=O)Nc1ccccc1	·	·	·	–	–
CN(C)c1cccc(C(=O)NNC(=O)CSc2ccccc2)c1	–	–	–	–	–
Cc1nc2ccccc2c(=O)n1NC(=O)c1ccc([N+](=O)[O-])cc1	–	–	–	43	–
COC(=O)Nc1ccc(S(=O)(=O)Nc2ccc(C(=O)O)cc2)cc1	–	–	–	43.2	–
COCCn1nnnc1C(c1cccc(OC)c1OC)N1CCN(C(=O)c2ccco2)CC1 (centres undefined)	–	–	–	–	–
O=C(Nc1ccccc1N1CCOCC1)c1cc(-c2ccncc2)nc2ccccc12	–	–	–	–	·

High-throughput results: PubChem, several laboratories
